Screens (PubChem)
Compounds with a hit are over-represented: about 4.6% of the library has one in this group of screens.
Peg3 prom inh: Peg3 promoter activity inhibition | HeLa PEG-Prom luciferase reporter, luminescence, overnight | inhibition, % at 20 µM | actives 1.7% (n = 360,000) | AID 588405;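 active = inhibition of at least 50% at 20 µM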
Mdm2 MdmX PPI: human Mdm2/MdmX binding inhibition; O15151+Q00987; SaOS-2 split-luciferase Mdm2/MdmX complementation, luminescence; inhibition, % at 8 µM; actives 3% (n = 330,000);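 active = inhibition of at least 50% at 8 µM in the primary screen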
Target sequence (O15151 whole entry, looked up): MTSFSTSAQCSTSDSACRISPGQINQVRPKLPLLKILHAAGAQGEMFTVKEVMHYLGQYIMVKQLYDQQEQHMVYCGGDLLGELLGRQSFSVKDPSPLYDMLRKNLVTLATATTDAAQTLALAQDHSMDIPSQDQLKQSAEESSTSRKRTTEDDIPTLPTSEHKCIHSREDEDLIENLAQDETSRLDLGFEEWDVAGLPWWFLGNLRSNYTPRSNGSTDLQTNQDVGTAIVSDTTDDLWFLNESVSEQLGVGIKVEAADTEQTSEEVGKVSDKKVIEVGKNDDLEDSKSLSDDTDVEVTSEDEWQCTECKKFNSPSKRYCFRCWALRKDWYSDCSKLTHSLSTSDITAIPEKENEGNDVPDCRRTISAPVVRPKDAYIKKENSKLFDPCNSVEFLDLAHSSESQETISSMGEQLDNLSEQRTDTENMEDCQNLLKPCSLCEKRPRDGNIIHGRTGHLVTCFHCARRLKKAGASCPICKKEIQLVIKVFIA
Target sequence (Q00987 whole entry, looked up): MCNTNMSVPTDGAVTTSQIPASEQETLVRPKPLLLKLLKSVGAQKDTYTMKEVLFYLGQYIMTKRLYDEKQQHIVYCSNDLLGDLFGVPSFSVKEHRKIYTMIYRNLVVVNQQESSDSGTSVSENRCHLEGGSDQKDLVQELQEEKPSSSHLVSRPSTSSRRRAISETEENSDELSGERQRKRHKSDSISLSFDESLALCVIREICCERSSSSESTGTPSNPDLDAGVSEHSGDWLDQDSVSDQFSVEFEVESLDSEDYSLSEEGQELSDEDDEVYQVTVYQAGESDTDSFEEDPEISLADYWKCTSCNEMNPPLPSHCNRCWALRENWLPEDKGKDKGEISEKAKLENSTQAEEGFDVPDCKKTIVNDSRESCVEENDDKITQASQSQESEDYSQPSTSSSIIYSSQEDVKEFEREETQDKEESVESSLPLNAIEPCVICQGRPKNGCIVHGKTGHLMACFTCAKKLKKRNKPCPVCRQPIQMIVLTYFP
KKLEB tox: CF airway cell cytotoxicity counter-screen. actives 0.36% (n = 360,000). activity change (cytotoxicity), % at 5 µM. KKLEB CF airway cells viability, ATPlite luminescence, overnight; stronger effect = lower value; cells stimulated with P. aeruginosa culture filtrate;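 active = corrected activity change at or below -50% at 5 µM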
ABHD5-PLIN5 inh: blocks binding of human ABHD5 to perilipin-5; Q00G26+Q8WTS1; Split G. princeps luciferase complementation, luminescence, 4 h; inhibition, % at 4 µM; actives 0.78% (n = 360,000);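 active = inhibition above the mean inhibition across every tested compound plus 3 SD, cut at about 22% in these data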
HIF-2a inh: HIF-2a inhibition; inhibition, % at 18.8 µM; AID 624352; actives 0.72% (n = 360,000); 786-0 RCC cells HIF-2a reporter, luciferase luminescence, overnight;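 active = inhibition of the luminescence signal of 40% or more relative to plate controls, in a single-dose primary screen at 18.75 µM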
CF NFkB block: inhibitors of cystic fibrosis induced NF-kB; KKLEB NF-kB-GFP reporter, PAF-induced, GFP fluorescence overnight; inhibition, % at 5 µM; actives 0.86% (n = 360,000); AID 588850;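 active = at least 50% inhibition at 5 µM, scaled per plate between neutral and stimulator controls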;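 also: PAF is a Pseudomonas aeruginosa culture filtrate used as stimulus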
Mdm2-MdmX conf: human Mdm2/MdmX binding inhibition, confirmed; inhibition, % at 8 µM; shares compounds with Mdm2 MdmX PPI; luminescent assay; actives 55% (n = 10,000); in the data active = inhibition above about 40%
Full FLuc ctr: counter-screen for Mdm2/MdmX inhibitors: full-length luciferase; shares compounds with Mdm2 MdmX PPI; SaOS-2 full-length luciferase counterscreen, luminescence; inhibition, % at 8 µM; actives 77% (n = 6,200);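 active = mean inhibition at 8 µM reaching about 37%, which flags the compound as non-specific, limit read from the data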;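 also: p53-null SaOS-2 cells with luciferase driven by a doxycycline-inducible promoter; compound on cells about two nights before reading with doxycycline added after day one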
Of the large screens only hits and unclear results are named; the others gave an inactive call (follow-up assays come after a bar, where shown).

Cn1c(=O)c2c(nc(CN3CCN(c4ccccc4)CC3)n2Cc2ccccc2Cl)n(C)c1=O	none (no result: Mdm2 MdmX PPI)
CCOc1ncccc1C(=O)N1CCN(c2cc(Cl)ccc2C)CC1	Mdm2 MdmX PPI 61 | Mdm2-MdmX conf 59 | Full FLuc ctr 81
CC(=O)Oc1ccc(Cn2c(C)c(C(=O)NCCC#N)sc2=O)cc1	none (no result: Mdm2 MdmX PPI)
COc1nc(-c2cccs2)cc(-c2ccc(C)cc2)c1C#N	Mdm2 MdmX PPI 52 | Mdm2-MdmX conf 55 | Full FLuc ctr 67
COc1ccc(CC(=O)Nc2cccc(-c3nnc(-c4ccc(C)cc4)o3)c2)cc1OC	Peg3 prom inh 111, Mdm2 MdmX PPI 72 | Mdm2-MdmX conf 75 | Full FLuc ctr 67
CCOC(=O)Cc1csc(NC(=O)Cc2ccc(Cl)cc2)n1	none
COc1ccc2c(c1)O[C@@H](c1cccc(C(F)(F)F)c1)[C@H](O)C2=O	Mdm2 MdmX PPI 55 (no result: Peg3 prom inh, KKLEB tox, ABHD5-PLIN5 inh, HIF-2a inh, CF NFkB block) | Mdm2-MdmX conf 60 | Full FLuc ctr 36
CC1CCN(S(=O)(=O)N2CCC(C(=O)NCc3ccc(F)cc3Cl)CC2)CC1	none (no result: Mdm2 MdmX PPI)
COc1ccc(N2C(=O)N3[C@H](c4cccc(C)c4)[C@@H]4C(=O)N(Cc5ccccc5)C(=O)[C@@H]4[C@]3(Cc3ccccc3)C2=O)cc1	Mdm2 MdmX PPI 70 (no result: Peg3 prom inh, KKLEB tox, ABHD5-PLIN5 inh, HIF-2a inh, CF NFkB block) | Mdm2-MdmX conf 80 | Full FLuc ctr inactive
Cc1cc(Cl)ccc1C(O)c1ncc(-c2ccc(F)cc2)[nH]1 (stereo not drawn)	none (no result: Mdm2 MdmX PPI)
COC(=O)c1ccc(C(NC(=O)OCc2ccccc2)/C(F)=C/[C@@H](C)C(=O)NCc2ccc(-c3ccccc3)cc2)cc1 (stereo partly drawn)	none (no result: Peg3 prom inh, KKLEB tox, ABHD5-PLIN5 inh, HIF-2a inh, CF NFkB block)
CCC(CO)Oc1cc(NCc2ccccc2F)c2ncn(C(C)C)c2c1 (stereo not drawn)	none
CC(C)(C)OC(=O)C(Oc1ccccc1[N+](=O)[O-])C(=O)OC(C)(C)C	none (no result: Peg3 prom inh, Mdm2 MdmX PPI, KKLEB tox, CF NFkB block)
O=c1c2ccccc2nc2n1CCc1ccc(Br)cc1-2	none (no result: Mdm2 MdmX PPI)
CC(=O)Nc1ccc(/C(C)=N/Nc2nc(Nc3ccccc3)nc(N3CCOCC3)n2)cc1	none
CC1=NOC(=O)/C1=C/c1ccc(O)c(Cl)c1	none
Cc1cc2c(cc1S(=O)(=O)N(C)Cc1ccccc1)OCC(=O)N2	none
O=P(NC1CCCCC1)(c1ccccc1)c1ccccc1	none (no result: Mdm2 MdmX PPI)
COc1cc(C(=O)NNC(=O)CNC(=O)c2ccc(Br)o2)cc(OC)c1OC	none
O=c1c2cc3ccccc3n2cnn1Cc1ccccc1F	Mdm2 MdmX PPI 54 | Mdm2-MdmX conf 41 | Full FLuc ctr 84
Cc1cc(C(=O)CCl)c(C)n1-c1cccc([N+](=O)[O-])c1	Peg3 prom inh 105, Mdm2 MdmX PPI 69 | Mdm2-MdmX conf inactive | Full FLuc ctr 60
CCOc1ccccc1C1CC(=O)Nc2cc3c(cc21)OCCO3 (stereo not drawn)	Mdm2 MdmX PPI 70 | Mdm2-MdmX conf 58 | Full FLuc ctr 123
CC[C@@]12C(=O)N(c3ccc(OC)cc3)C(=O)N1[C@H](c1ccc(Cl)cc1)[C@@H]1C(=O)N(C3CCCCC3)C(=O)[C@@H]12	none | Mdm2-MdmX conf 48 | Full FLuc ctr 49
COc1ccccc1-n1cnc2cc(NCc3cccs3)ccc21	Mdm2 MdmX PPI 50.6 | Mdm2-MdmX conf 55.5 | Full FLuc ctr 80.1
CCOC(=O)/C=c1\s/c(=C\c2ccc3c(c2)OCCO3)c(=O)n1CC(=O)NCC1CCCO1 (stereo not drawn)	none
Cc1ccc(C(=O)N/C(=C\c2ccc(-c3cccc([N+](=O)[O-])c3)o2)C(=O)NCCCN2CCOCC2)cc1	Peg3 prom inh 94, Mdm2 MdmX PPI 51 | Mdm2-MdmX conf inactive
Cn1c(=O)c(=O)n(C)c2cc(S(=O)(=O)NCCOc3ccccc3Cl)ccc21	none
NC(=O)c1nc(-c2ccco2)nc2c1[nH]c(=O)n2-c1ccc(Cl)c(Cl)c1	Peg3 prom inh 80, Mdm2 MdmX PPI 75 | Mdm2-MdmX conf inactive
Cc1cccn2c(=O)nc(SCC(=O)NC3CCCCC3)nc12	none
CCC(=O)Nc1ccc(Nc2nc(C)c([N+](=O)[O-])c(Nc3ccc(NC(=O)CC)cc3)n2)cc1	Peg3 prom inh 53, Mdm2 MdmX PPI 64 | Mdm2-MdmX conf 74 | Full FLuc ctr 80
CC1Cc2ccccc2N1S(=O)(=O)c1cccc(C(=O)NCCCO)c1 (stereo not drawn)	none
Cc1cc(C)nc(NC(=S)Nc2ccc(Br)cc2Cl)c1	Mdm2 MdmX PPI 51 | Mdm2-MdmX conf inactive
COc1ccc(OC)c(S(=O)(=O)N2CCC(C(=O)NCc3ccc4c(c3)OCO4)CC2)c1	none
Cc1ccc(-c2nn(-c3cc(N4CCNCC4)ccc3[N+](=O)[O-])c(=O)c3ccccc23)cc1	Peg3 prom inh 102, Mdm2 MdmX PPI 100 | Mdm2-MdmX conf inactive
Cc1cc(C(=O)NNC(=O)CCCOc2ccccc2)c(C)o1	none
Cc1ccc(-c2cc(C(=O)NCCCN3CCOCC3)c3ccc(Cl)c(C)c3n2)cc1	Mdm2 MdmX PPI 50 | Mdm2-MdmX conf 42 | Full FLuc ctr 75
Cc1cc(N2CCN(Cc3cn(C)nc3-c3cccc(Cl)c3)CC2)cc(C)n1	Mdm2 MdmX PPI 61 | Mdm2-MdmX conf 62 | Full FLuc ctr 43
COc1ccc(/C=C/C(=O)NC(=S)NNC(=O)c2cnccn2)cc1	Peg3 prom inh 52, Mdm2 MdmX PPI 74 | Mdm2-MdmX conf 53 | Full FLuc ctr 53
Cc1ccc2c(c1)Oc1ccc([N+](=O)[O-])cc1C(=O)N2	none
CCCOc1ccccc1C1CC(=O)NC2=C1C(=O)CCC2 (stereo not drawn)	Mdm2 MdmX PPI 58 | Mdm2-MdmX conf 56 | Full FLuc ctr 48
O=[N+]([O-])c1ccc(Nc2ccccn2)c([N+](=O)[O-])c1	none
O=C(Nc1ccc(Oc2ccc(Cl)cc2)c(Cl)c1)c1cc(I)cc(I)c1O	Peg3 prom inh 82, Mdm2 MdmX PPI 100, CF NFkB block 66 | Mdm2-MdmX conf 74 | Full FLuc ctr 56
